# KDM5B inh – inhibitors of human KDM5B histone demethylase. AID 1347165. Potency, µM (titrated, usually from 57.7 µM), hits mostly inhibitors. KDM5B demethylase, FDH-coupled NADH fluorescence (FDH is formaldehyde dehydrogenase). actives 2.6% (n = 220,000). Q9UGL1; active = well fitted inhibition curve with a large enough effect; also: 0% is about no effect; nearly all actives have a fitted effect of over 70% in size
#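 Inhibition is measured as reduced NADH fluorescence generation from FDH coupling to formaldehyde release. Truncated KDM5BΔAP at 200 nM final acts on H3K4me3 peptide (12.5 µM in substrate mix) in pH 7.5 HEPES buffer with Tween-20, 30 min, room temperature.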
# The depositor's hits bear a star; i = inactive. The full list was thinned out, with hits kept by preference. Potency is read from the fitted curve at half-maximal effect.
SMILES,KDM5B inh
COc1ccc(-c2[nH]nc3ncc(-c4cccnc4)nc23)cc1F,i
COc1cccc([C@H]2CN(C(=O)CCn3ccc(=O)[nH]c3=O)C[C@@H]2N)c1,i
CC(=O)NCCNC(=O)c1cc2cc(C)ccc2nc1C,i
O=C(O)C1CCc2nnc(C3CCCN([S+](=O)([O-])c4ccccc4)C3)n21 (centres undefined),56µM*
CCCn1c(=O)c2sc(N3CCCC3)nc2n(CC(=O)Nc2ccccc2OCC)c1=O,i
O=C(c1ccccc1)N1CCCC2(C1)Nc1cccnc1NC2=NCc1ccccc1 (centres undefined),28µM*
O=C(NCc1ccc(Cl)cc1)c1ccc2cc[nH]c2n1,112µM*
Cc1ccc(F)c(Nc2ncncc2-c2nc(-c3ccccc3)no2)c1,i
O=C(NCc1nnc2c(-c3nc(C4CC4)no3)cccn12)C1CCC1,28µM*
Cc1cccc(C(=O)Nc2cccc(-c3ccc4nncn4n3)c2)c1,i
CCCn1cc(CN2CCC(n3nccc3NC(=O)c3ccccc3)CC2)c(C)n1,i
Cc1noc(C)c1-c1cn(C)c(=O)n2cc(COc3ccc(Cl)cc3)nc12,i
COc1ccc(C(=O)Nc2oc3c(C)cccc3c(=O)c2-c2cc(OC)c(OC)c(OC)c2)cc1,i
OC1(CN2CCCCC2)CCN(Cc2cccc(F)c2F)C1 (centres undefined),i
CC(C)(C)CNC(=O)c1nc[nH]c1C(=O)N1CCCC1,i
CN(C)C[C@@H]1CN(c2ccccn2)C[C@H]1NC(=O)c1ccsc1,22µM*
Cn1nc(C(=O)N2C[C@@H](Oc3cccnc3)C[C@H]2C(=O)N2CCOCC2)c2ccccc21,i
COCC1CN(Cc2ccc(F)c(F)c2)CC12CCNCC2 (centres undefined),i
COCCNC(=O)C[C@@H]1C[C@H]2O[C@H](CN(C)C)[C@@H](O)[C@H]2O1,i
Cc1cc(SCC(=O)NC(N)=O)nc2c(C)cccc12,i
COc1ccc(CN2CCNc3cc(Nc4ccccc4)ncc3C2)cn1,32µM*
CC(C)NC(=O)N1CCC2(CC1)CN(C(=O)Cc1cccc(O)c1)Cc1ccccc1O2,i
NCc1cccc(-c2ccc(OC(F)(F)F)cc2)c1,i
Cc1nn(-c2ncccn2)c2c1C(c1ccc(OCC(C)C)cc1)CC(=O)N2 (centres undefined),i
Cn1c(=O)[nH]c(=O)c2c1nc(NC1CCCCC1)n2CC(=O)c1ccccc1,i
SMILES,KDM5B inh
Cc1ccccc1-c1noc(CNC(C)c2ccc(-n3cncn3)cc2)n1 (centres undefined),i
O=C(Cc1ccccc1)N1CCC(N2CC(OCC3CC3)C23CCOCC3)CC1 (centres undefined),i
O=C(c1cccc(F)c1)N1CCC2(CC1)N=C(c1ccccc1)NO2,i
COc1ccc(Nc2ccc3c(n2)CN(Cc2ccccc2C)C(=O)CO3)cc1,35µM*
Cc1cc(C(=O)NCCc2ccccn2)sc1C,i
COC(=O)c1ccc(OC(=O)COc2ccc3oc4c(c3c2)CCCC4)c(OC)c1,i
O=C(NCc1ccc(F)cc1)C1CCc2nnc(-c3ccc(Cl)cc3Cl)n21 (centres undefined),i
COc1ccc(CCC(=O)N[C@H]2[C@@H]3CCO[C@@H]3[C@@H]2C2CCCC2)cc1OC,i
CN(C)C(=O)c1cc(C(C)(C)C)nc2c1cnn2C,i
c1ccc(-c2nc(CSc3nnnn3C3CCCC3)co2)cc1,i
O=C(O)c1cc2cn(C3CCCC3)cc2s1,16µM*
CCCC(NC(=O)Cn1nnn(-c2ccccc2)c1=O)c1ccccc1 (centres undefined),i
COc1ccccc1C(=O)N[C@H]1[C@H](O)[C@H](O)C[C@@H]1c1cccnc1,i
N#CCCN1CCN(C(C(=O)O)c2cn(CCC(=O)O)c3ccc(Br)cc23)CC1 (centres undefined),i
CCOc1ccc(C(=O)N2CCC3(CC2)N=C(c2ccc(Cl)cc2)NO3)cc1,28µM*
CCOc1ccccc1Oc1c(C(F)(F)F)oc2cc(OC(=O)c3ccc(C)cc3)ccc2c1=O,i
COc1cc(C2C3CCCCC3(O)CCN2Cc2ccccc2Cl)ccc1O (centres undefined),i
CCOc1ccccc1CNC(=O)c1noc(-c2ccc3c(c2)OCO3)n1,32µM*
O=C(NCC1CCC1)c1ccccc1Nc1ccccc1,i
Cc1ccc(-c2nc(C)sc2CC(=O)NCC23CC4CC(CC(C4)C2)C3)cc1,i
COc1ccc(OC)c(/C=C(/C#N)C(=O)C(C)(C)C)c1,i
Cc1ccc(C)c(N2CCN(S(=O)(=O)c3c(C)nc4scc(C)n4c3=O)CC2)c1,i
CC(=O)Nc1ccc(NC(=O)COc2cc(O)c3c(=O)cc(-c4ccccc4)oc3c2)cc1,i
Cc1nccc(-c2ccccc2)c1C(=O)N(C)Cc1csc(C(C)C)n1,i
N#Cc1cccc(-c2ncc3c(n2)OCCN(Cc2ccc(F)cc2F)C3=O)c1,i
SMILES,KDM5B inh
COc1ccc(C2=NOC3(CCN(Cc4ccc(F)cc4)C3)C2)cc1 (centres undefined),i
OC[C@@H]1CN(Cc2ccco2)C[C@H]1c1ccncc1,i
COCCn1c(SCC(=O)Nc2cc(C)c(Cl)cc2OC)nnc1-c1cccc(C)c1,i
Cc1cccc(COc2ccccc2/C=C(\C#N)c2nc3ccccc3[nH]2)c1,i
Cc1noc([C@@H](C)NC(=O)Nc2ccc(Cl)cc2)c1C(=O)O,40µM*
COC[C@@H]1CN(C(=O)Cc2c(F)cccc2Cl)C[C@H]1C(N)=O,i
O=C(Nc1ccc(Cl)cc1)c1ccc2c(c1)n(Cc1ccccc1)c(=O)c1ccnn12,20µM*
COCCN1CCCCCC(O)c2cc(C(=O)N(C)Cc3ccc(N4CCCCC4)cc3)ccc21 (centres undefined),7.9µM*
Cc1noc2c(NC3CCN(C)CC3)cc(-c3cccs3)nc12,i
Cc1cc(C)c(CNC(=O)c2nc(-c3cccnc3)cc3[nH]ccc23)c(=O)[nH]1,i
CC(C)(C)NC(=O)NCc1cc2n(n1)CCCN(C(=O)C1CCC1)C2,i
Cn1cc(CN2Cc3ccc(C(=O)Nc4nccs4)cc3OCC2=O)cn1,i
CC(C)c1nc2c(c(-c3ccc(Cl)cc3)n1)CCN(Cc1ccnn1C)CC2,i
N#Cc1ccc(S(=O)(=O)N2CC[C@@H]3C(=O)NCCCCCCN(Cc4ccncc4)[C@@H]3C2)cc1,i
CSc1cccc(NC(=O)Cn2c(-c3ccc(Cl)cc3)nc(C)c(CCO)c2=O)c1,i
CS(=O)(=O)Oc1ccc2c(c1)O/C(=C\c1ccc3c(c1)OCO3)C2=O,i
COc1ccc(-c2nn(C)c3sc(C(=O)NCCN(C)C)cc23)cc1OC,i
CS(=O)(=O)c1ccc(F)c(NCc2ccccc2F)c1,i
Cc1ccc(C(=O)NCCn2cccc2-c2nc(-c3ccccc3)no2)cc1,i
CCCn1c(NC)nc2c1c(=O)n(C)c(=O)n2C,i
COc1cncc(Nc2cnc3ccc(N(C)Cc4ccc(F)cc4)nn23)c1,35µM*
CN1CC(=O)N(C2CNC2)Cc2c(NC3CCCC3)ncnc21,i
COc1cc(-c2cnc3ccccc3c2)cc2c1OCCNC2,i
CCOc1ccc(NC(=O)c2cc3c(N4CCSCC4)nc(C)cn3n2)cc1,4µM*
O=C(OCC1CCCO1)c1cccc(O)c1 (centres undefined),i
CCC1Oc2ccc(NC(=O)c3ccccc3Cl)cc2CN(Cc2ccccc2F)C1=O (centres undefined),i
CN(c1ccccc1)S(=O)(=O)c1cccc(C(=O)N2CCN(c3ncccn3)CC2)c1,i
O=C(NCc1ccccn1)c1ccc(C2CCCCC2)cc1,i
O=C(Cc1ccc2c(c1)OCO2)N1CCNc2cnc(Nc3cccc(C(F)(F)F)c3)nc2C1,14µM*
